The full list was thinned out, with hits kept by preference.
IDE exosite FP: exo-site inhibitors of human insulin-degrading enzyme | P14735 | purified IDE, FL-6b probe fluorescence polarization; hits give low values | z-score at 20 µM | 17,000 compounds, 6.3% hits | AID 1259349;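 active = z-score of -3 or lower, meaning strong loss of probe binding signal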;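 note: His-tagged human IDE residues 42-1019 made in E. coli with 30 nM FL-6b probe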
Target sequence (P14735 42-1019 limits assumed): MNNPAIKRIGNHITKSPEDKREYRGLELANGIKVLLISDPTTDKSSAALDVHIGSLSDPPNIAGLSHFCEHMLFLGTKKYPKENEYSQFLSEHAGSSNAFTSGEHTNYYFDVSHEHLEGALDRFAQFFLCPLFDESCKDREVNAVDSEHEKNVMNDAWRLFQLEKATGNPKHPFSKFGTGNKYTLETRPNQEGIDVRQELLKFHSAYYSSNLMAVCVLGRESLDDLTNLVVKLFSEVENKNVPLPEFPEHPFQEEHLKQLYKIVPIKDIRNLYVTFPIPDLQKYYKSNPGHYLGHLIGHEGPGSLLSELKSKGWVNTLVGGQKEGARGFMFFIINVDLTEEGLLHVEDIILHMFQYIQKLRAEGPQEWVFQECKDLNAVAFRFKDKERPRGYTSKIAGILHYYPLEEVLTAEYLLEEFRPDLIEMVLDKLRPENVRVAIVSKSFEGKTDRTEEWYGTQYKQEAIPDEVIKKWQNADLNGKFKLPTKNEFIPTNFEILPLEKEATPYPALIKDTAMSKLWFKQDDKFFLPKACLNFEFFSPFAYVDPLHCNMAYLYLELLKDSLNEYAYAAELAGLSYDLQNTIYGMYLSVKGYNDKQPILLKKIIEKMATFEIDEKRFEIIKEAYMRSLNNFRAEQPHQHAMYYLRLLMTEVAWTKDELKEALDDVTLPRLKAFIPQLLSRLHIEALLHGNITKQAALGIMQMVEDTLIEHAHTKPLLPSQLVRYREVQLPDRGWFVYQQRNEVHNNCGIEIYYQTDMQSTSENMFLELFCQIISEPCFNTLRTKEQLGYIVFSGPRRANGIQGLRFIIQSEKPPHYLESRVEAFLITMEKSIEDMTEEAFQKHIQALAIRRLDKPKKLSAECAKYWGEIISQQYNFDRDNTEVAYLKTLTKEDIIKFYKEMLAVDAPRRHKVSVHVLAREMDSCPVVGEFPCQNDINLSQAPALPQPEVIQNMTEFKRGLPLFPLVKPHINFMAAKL
* = called active by the depositor; ! = a repeat was not active.

SMILES	IDE exosite FP
COc1cc(CN2C[C@@H]3N[C@H](C2)C3c2ccc(-c3ccc(C#N)cc3)cc2)cc(OC)c1 (stereo partly specified)	-0.741
O=S(=O)(Cc1ccccc1)N1CCCCN2[C@H](C1)[C@@H](c1ccc(-c3ccccc3)cc1)[C@@H]2CO	-0.201
COc1cccc(-c2ccc(C3[C@H]4CNC[C@@H]3N4C(=O)Nc3ccc4c(c3)OCO4)cc2)c1 (stereo partly specified)	-2.84
CC(C)(C)[S@](=O)N1Cc2cc(C(=O)NCC(F)(F)F)nc(-c3cccc(-c4cccc(F)c4)c3)c2[C@@H]1CCO	-0.591
CCCC#Cc1ccc([C@H]2[C@H]3CN(S(C)(=O)=O)CCCCN3[C@H]2CO)cc1	2.72
Cn1cnc(S(=O)(=O)N2CCCCN3[C@H](CO)[C@@H](c4ccc(-c5cccc(F)c5)cc4)[C@@H]3C2)c1	-3.68*
C/C=C/c1ccc([C@H]2[C@H](CO)N3C(=O)CN(C(=O)Cc4cccnc4)C[C@@H]23)cc1	2.07
OC[C@H]1[C@H](c2ccc(C#Cc3ccccc3)cc2)[C@H]2CN(Cc3cncnc3)CCCCN21	-7.77*
COc1cccc(S(=O)(=O)N2CCCCN3[C@@H](CO)[C@@H](c4ccc(-c5cncnc5)cc4)[C@@H]3C2)c1	-0.237
CS(=O)(=O)N1CC(=O)N2[C@@H](CO)[C@H](c3ccc(C#CCc4ccccc4)cc3)[C@@H]2C1	3.18
CCCC(=O)N1CCC2(CC1)CN(Cc1ccc(Cl)cc1)[C@@H](CO)c1[nH]c3cc(OC)ccc3c12	-1.69
CCS(=O)(=O)N1CC2(CN(Cc3ccccc3F)[C@@H](CO)c3[nH]c4cc(OC)ccc4c32)C1	-0.443
Cc1ccccc1-c1ccc([C@@H]2[C@H]3CN(C(=O)c4cccnc4)CC(=O)N3[C@H]2CO)cc1	-19.7*
COc1cccc(-c2cccc(-c3nc(C(=O)O)cc4c3[C@@H](CCO)N(S(=O)C(C)(C)C)C4)c2)c1 (stereo partly specified)	1.54
COc1ccc2c3c([nH]c2c1)[C@@H](CO)N(Cc1ccccc1Cl)CC31CN(C(=O)C2CC2)C1	-2.98
Cc1cccc(-c2ccc([C@H]3[C@@H](CO)N4CCCCN(Cc5ccncc5)C[C@@H]34)cc2)c1	-5.8*
C/C=C/c1ccc([C@H]2[C@@H](CO)N3C(=O)CN(C(=O)c4ccncc4)C[C@@H]23)cc1	0.377
COc1cccc(-c2ccc([C@H]3[C@@H](CO)N4CCCCN(Cc5cncnc5)C[C@@H]34)cc2)c1	-2.69
O=C(c1ccncc1)N1CCCCN2[C@H](CO)[C@@H](c3ccc(C#Cc4ccccn4)cc3)[C@@H]2C1	-1.88
C[C@H](CO)N1C[C@H](C)[C@H](CN(C)S(C)(=O)=O)OCCCC[C@H](C)Oc2ccc(NC(=O)NC3CCCCC3)cc2C1=O	0.168
OC[C@@H]1[C@@H](c2ccc(-c3cccc(F)c3)cc2)[C@@H]2CN(Cc3cncnc3)CCCCN12	0.632
COCC#Cc1ccc([C@H]2[C@@H](CO)N3C(=O)CN(C(=O)Nc4cc(F)ccc4F)C[C@@H]23)cc1	0.107
CCC(=O)N1CC(=O)N2[C@H](CO)[C@@H](c3ccc(-c4cccnc4)cc3)[C@H]2C1	2.14
CN(C)CC(=O)N1CCCCN2[C@H](CO)[C@H](c3ccc(-c4ccccc4)cc3)[C@H]2C1	2.26
CCC(=O)N1CCCCN2[C@H](C1)[C@H](c1ccc(C#Cc3cccnc3)cc1)[C@@H]2CO	-3.45*
SMILES	IDE exosite FP
O=C(CN1CCOCC1)N[C@@H]1CC[C@H](CCn2cc(C3CC3)nn2)O[C@@H]1CO	0.449
COc1ccc(-c2ccc([C@H]3[C@H]4CN(CC5CCOCC5)CCCCN4[C@H]3CO)cc2)cc1	0.748
CN1CCCCN2[C@@H](CO)[C@@H](c3ccc(C#Cc4ccccc4F)cc3)[C@@H]2C1	-5*
C[C@@H]1CN([C@@H](C)CO)C(=O)c2cc(/C=C/c3ccccc3)cnc2O[C@H]1CN(C)S(=O)(=O)c1ccccc1F	-3.39*
CN(C)CC(=O)N[C@H]1CC[C@H](CCNC(=O)C2CCC2)O[C@@H]1CO	1.46
Cc1ccc(-c2ccc([C@@H]3[C@H](CO)N4CCCCN(C(=O)c5ccncc5)C[C@@H]34)cc2)cc1	-1.16
COc1ccccc1-c1ccccc1[C@H]1[C@@H](C#N)N(C(=O)CN(C)C)[C@@H]1CO	0.32
COc1ccc(C#Cc2ccc([C@H]3[C@H](CO)N4CCCCN(C(=O)c5ccncc5)C[C@@H]34)cc2)cc1	2.11
OC[C@H]1[C@H](c2ccc(Br)cc2)[C@H]2CN(Cc3cncnc3)CCCCN21	1.48
COc1cccc(-c2ccc([C@@H]3[C@H]4CN(C(=O)c5ccc(F)cc5)CCCCN4[C@H]3CO)cc2)c1	0.86
COc1ccc(C[C@@H]2CCn3cc(nn3)COC[C@H](C)NC2=O)cc1	0.912
O=C(NC[C@H]1N[C@@H](CO)[C@H]1c1ccc(-c2ccccc2F)cc1)c1ccccn1	-2.49
CC(=O)N1CCCCN2[C@@H](CO)[C@H](c3ccc(C#Cc4ccccc4F)cc3)[C@@H]2C1	-0.289
COCC(=O)N1CC2(C1)[C@@H](c1ccccc1)[C@@H](CO)N2CCC(F)(F)F	0.758
Cc1cccc(S(=O)(=O)N2CCCCN3[C@H](CO)[C@H](c4ccc(-c5ccncc5)cc4)[C@H]3C2)c1	1.51
Cc1noc(C)c1S(=O)(=O)Nc1ccc2c(c1)C(=O)N([C@H](C)CO)C[C@H](C)[C@H](CN(C)C(=O)Nc1cccc3ccccc13)OCCCC[C@H](C)O2	-0.789
COc1cccc(C(=O)Nc2ccc3c(c2)C(=O)N(C)[C@@H]2CC[C@H](CC(=O)N[C@@H](C)c4ccccc4)O[C@H]2CO3)c1	0.238
O=C(NC1CCCCC1)N1CC(=O)N2[C@H](CO)[C@H](c3ccc(-c4cccc(F)c4)cc3)[C@H]2C1	-12.7*
COc1cccc(C#Cc2ccc([C@@H]3[C@@H](CO)N4C(=O)CN(C(=O)Cc5cccnc5)C[C@@H]34)cc2)c1	-1.37
O=C(NC1CCCC1)N1CC(=O)N2[C@H](CO)[C@H](c3ccc(-c4ccc(F)cc4)cc3)[C@@H]2C1	3.75
N#C[C@@H]1[C@H](c2ccc(C#Cc3ccccc3F)cc2)[C@H](CO)N1C(=O)C1CCC1	3.58
O=C(C1CCC1)N1CC(=O)N2[C@@H](CO)[C@@H](c3ccc(C4=CCCCC4)cc3)[C@@H]2C1	-3.87*
CCS(=O)(=O)N1CCCCN2[C@H](CO)[C@@H](c3ccc(-c4ccccc4C)cc3)[C@@H]2C1	-18.3*
C(=C\c1ccc(C2[C@H]3CNC[C@@H]2N3Cc2ccccn2)cc1)/c1ccccc1 (stereo partly specified)	-3.77*!
CS(=O)(=O)N1CC(=O)N2[C@H](C1)[C@H](c1ccc(C#Cc3ccc(F)cc3)cc1)[C@@H]2CO	0.353
SMILES	IDE exosite FP
CCS(=O)(=O)N1[C@H](CO)[C@H](c2ccc(C3=CCCCC3)cc2)[C@@H]1C#N	1.34
O=C(Nc1cc(F)ccc1F)N1CC(=O)N2[C@@H](CO)[C@H](c3ccc(-c4cccnc4)cc3)[C@@H]2C1	1.57
C[C@@H]1CC(=O)N[C@@H](c2ccccc2)C/C=C\C[C@H](c2ccc3c(c2)OCO3)NC1=O	0.396
CCC(=O)N1[C@H](CO)[C@@H](c2ccccc2)[C@H]1CN(C(C)C)S(C)(=O)=O	4.58
O=C1CNC[C@@H]2[C@@H](c3ccc(C#Cc4cccnc4)cc3)[C@@H](CO)N12	0.142
O=C(CN1CCOCC1)N1CCCCN2[C@H](CO)[C@@H](c3ccc(C#Cc4ccccc4F)cc3)[C@H]2C1	-3.9*
CCS(=O)(=O)NCC[C@H]1CC[C@H](NS(=O)(=O)c2ccccc2C)[C@H](CO)O1	1.98
CS(=O)(=O)N1CCCCN2[C@H](CO)[C@@H](c3ccc(C#Cc4ccccn4)cc3)[C@@H]2C1	-1.62
